Many of the other results were omitted from the sample, so hits are more common in it than they were. The true hit rate is not given. Values without a mark were called inactive.
These sequences were tested on T1, Caupolican (Caup) homeodomain DNA-binding domain (assay: PBM E-score (8-mer, recovered from the published 9-mer minima) (E-score (dimensionless, -0.5 to 0.5)); Drosophila protein; higher = stronger relative binding preference, active = 0.31 or more).
T1 sequence: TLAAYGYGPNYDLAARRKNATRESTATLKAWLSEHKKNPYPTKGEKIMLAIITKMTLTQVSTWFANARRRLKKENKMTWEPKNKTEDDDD
Outline: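 An enrichment score, with higher meaning stronger, expresses relative binding preference for each short DNA word. The protein used was Caup's homeodomain DNA-binding domain (residues 214-303), produced by in vitro transcription and translation and tested at 100 nM on custom-designed protein binding microarrays. The 8-mer values were recovered from published 9-mer scores, each equal to the lower of its two constituent 8-mer scores.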

Sequence	PBM E-score
AAGTCACA	0.0474
AAATGTCG	0.144
GCGCTGCC	-0.257
AGATGTAT	0.29
AATCGGTG	0.0507
AGCCATTC	-0.0817
ATGCCTCA	-0.045
GCATGAGA	-0.0059
GCATTTAA	0.11
CTACAAGA	0.263
ATCCCCAC	-0.0707
ACGTAACG	0.0522
CAACCGTA	0.0275
ACATGCAA	0.323 (active)
AAAGAAGT	0.0392
GCATCTAC	0.0527
AGACCCCT	-0.143
AATGTTGT	0.368 (active)
ACTACAAT	0.19
ACACATAG	0.174
CAACAATG	0.323 (active)
AATCACTG	0.0918
CCAACATA	0.211
AACAACTC	0.167
AATGGCTC	-0.0437
ATGTTCGA	0.34 (active)

Sequence	PBM E-score
ATATGACC	0.021
ACATGGAC	0.338 (active)
TTTACAAA	0.245
CCCACCTA	-0.1
ATTGTTAA	0.21
ACTTGTAG	0.297
ACTTACAG	0.187
GCGATCGA	0.0192
AATAACAC	0.284
AATAGCCT	-0.0311
GCTATGTA	0.271
CTACTCAA	0.116
CACAACAA	0.29
AGCACTGA	-0.0101
ACAAGTAT	0.314 (active)
ATCACATG	0.286
ACCATGGC	0.0502
GCCATGAC	-0.0484
GTTTTTGA	0.084
GTATGAGA	0.0966
GCTTGTAC	0.38 (active)
AGGCCCTG	-0.09
ATGTAAAA	0.354 (active)
AAGAACAT	0.357 (active)
CACATACA	0.232
TCATGGAA	0.0375

Sequence	PBM E-score
CGCGTATA	-0.0122
CCATGTCC	0.292
CATGTTCA	0.396 (active)
TCCGAGGA	-0.0519
ACGTCACG	0.0623
ACTACATG	0.428 (active)
AGATTTGA	0.0967
GCTTGTAA	0.384 (active)
ACAAGTCT	0.296
GACTTGGA	-0.0172
ATTGTCAA	0.183
AAGTACAA	0.327 (active)
CCTGGTGA	-0.102
ATCATGGC	-0.0613
ATTAGTTC	0.154
ACTTGTAA	0.403 (active)
CTAACATA	0.28
TATGTCGA	0.323 (active)
ACCATGTG	0.145
ATTTACAA	0.361 (active)
AGACAGGC	-0.00368
GTACATAA	0.361 (active)
GCGTAGTA	0.0285
CTAGCGTA	-0.0972
CCACTCGG	-0.158
GCGTAATA	0.076

Sequence	PBM E-score
CATGTGCA	0.119
CACTGCTA	0.075
ATCCGCGG	-0.111
AAACATAC	0.292
ACAAAAAC	0.117
AACATGCC	0.302
TCCATACA	0.139
CTGTAAAA	0.121
AACTACGT	0.151
ACACATGT	0.372 (active)
AACGATGG	-0.0529
AGTGACAT	0.354 (active)
ATACACAC	0.256
ATTAAACA	0.271
AAATGACG	0.171
CCCATGGA	0.021
CGGGAGCA	-0.149
TCCATGCA	-0.0253
CATACAAG	0.3
GCACATGA	0.182
TACAATGA	0.266
AAACATTG	0.183
AATACATT	0.225
AACAAACT	0.23
GTTAACAA	0.296
TACTTTAA	0.115

Sequence	PBM E-score
ATGTTATA	0.381 (active)
ACATAAGG	0.2
ATGTCACG	0.367 (active)
AGATACAA	0.296
AACATGTC	0.424 (active)
GAGAGCTC	-0.215
CTCAGCGA	-0.115
TAACATGA	0.424 (active)
ACACGTCG	0.212
TACATACA	0.415 (active)
AGGCCCCC	-0.398
AACACGAG	0.266
TCTGTACA	0.281
GTGTTGCA	0.184
AGGTTACG	-0.0221
CTCGTCAA	0.0256
GCCTTGAA	-0.119
CTACATAC	0.286
ACCATGTC	0.408 (active)
ACGCATAT	0.103
AATGTAGC	0.0881
GGTGGCCA	-0.164
AACATCTA	0.252
CCACAGCC	-0.141
ATTTGACC	-0.0206
ATTACATC	0.374 (active)

Sequence	PBM E-score
ATGTTTTA	0.369 (active)
CCACAACA	0.142
GCAAGACA	0.0548
GTGTTATA	0.334 (active)
CTTTGTAC	0.229
ATACATGG	0.422 (active)
ATGTCTTA	0.284
GACTTCGA	-0.0675
CTGTAAGA	0.138
CTATGTGA	0.137
AACCTTAA	-0.0003
GATGAATC	0.106
ATATGCAA	0.123
GCCACGTA	-0.0264
CATACTGC	-0.0312
GCATGACA	0.21
AGATGCAC	-0.00186
AACTTGTC	0.27
TCACACAA	0.193
AAGGTCAA	0.00315
ATCAACAT	0.371 (active)
AACAAGAC	0.335 (active)

From the supplement of paper PMC3724861
